From the supplement of paper PMC10849652
About 7,900 targets were measured; listed, in parts, are those with a hit and a random draw of the rest. About 0.6% of all pairs of compound and target were hits.

Each target was assayed with c1cn2cc(-c3ccc4cn[nH]c4c3)nc(Nc3ccc(N4CCOCC4)cc3)c2n1 [entospletinib] (assay: log2 fold change, soluble protein after heating vs DMSO (PISA); higher = thermal stabilisation; K562 cells, 10 uM, 30 min; active = over 0.2 and 3.5 SD of the protein, either way, in both replicates (recomputed)).
Outline: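 K562 cells at 2×10^6 cells/mL were exposed to 10 μM compound for 30 min, then aliquots were heated for 3 min across 48°C-58°C, pooled, and extracted in PBS containing 0.5% NP-40 at 4°C. The supernatant after 21,000xg for 90 min was taken as soluble protein and measured by TMTpro 16plex LC-MS/MS with channel sums equalised. Thermal stability is reported relative to control samples, with values from duplicates. Fold changes are given on a log2 scale.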

UniProt P26641, sequence (P26641 whole entry, looked up): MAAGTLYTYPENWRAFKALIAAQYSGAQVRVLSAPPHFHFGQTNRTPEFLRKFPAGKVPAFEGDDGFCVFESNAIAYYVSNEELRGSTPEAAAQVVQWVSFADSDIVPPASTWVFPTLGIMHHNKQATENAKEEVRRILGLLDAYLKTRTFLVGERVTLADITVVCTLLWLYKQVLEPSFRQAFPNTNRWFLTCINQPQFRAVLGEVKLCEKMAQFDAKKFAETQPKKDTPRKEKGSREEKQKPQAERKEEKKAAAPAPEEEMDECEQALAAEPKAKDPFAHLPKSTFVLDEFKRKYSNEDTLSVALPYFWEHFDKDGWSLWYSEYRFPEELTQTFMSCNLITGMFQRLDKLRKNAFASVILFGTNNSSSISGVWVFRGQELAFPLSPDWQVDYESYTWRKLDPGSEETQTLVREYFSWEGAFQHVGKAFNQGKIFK
UniProt P29692, sequence (P29692 whole entry, looked up): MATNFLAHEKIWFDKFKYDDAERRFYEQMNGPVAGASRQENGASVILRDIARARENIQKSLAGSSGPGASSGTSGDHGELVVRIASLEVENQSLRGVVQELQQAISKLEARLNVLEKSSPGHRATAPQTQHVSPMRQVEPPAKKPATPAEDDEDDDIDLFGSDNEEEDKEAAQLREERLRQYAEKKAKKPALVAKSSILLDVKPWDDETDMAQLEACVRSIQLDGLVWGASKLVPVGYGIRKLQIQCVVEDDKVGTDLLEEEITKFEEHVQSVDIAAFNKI
UniProt Q9UPT5, sequence (Q9UPT5 whole entry, looked up): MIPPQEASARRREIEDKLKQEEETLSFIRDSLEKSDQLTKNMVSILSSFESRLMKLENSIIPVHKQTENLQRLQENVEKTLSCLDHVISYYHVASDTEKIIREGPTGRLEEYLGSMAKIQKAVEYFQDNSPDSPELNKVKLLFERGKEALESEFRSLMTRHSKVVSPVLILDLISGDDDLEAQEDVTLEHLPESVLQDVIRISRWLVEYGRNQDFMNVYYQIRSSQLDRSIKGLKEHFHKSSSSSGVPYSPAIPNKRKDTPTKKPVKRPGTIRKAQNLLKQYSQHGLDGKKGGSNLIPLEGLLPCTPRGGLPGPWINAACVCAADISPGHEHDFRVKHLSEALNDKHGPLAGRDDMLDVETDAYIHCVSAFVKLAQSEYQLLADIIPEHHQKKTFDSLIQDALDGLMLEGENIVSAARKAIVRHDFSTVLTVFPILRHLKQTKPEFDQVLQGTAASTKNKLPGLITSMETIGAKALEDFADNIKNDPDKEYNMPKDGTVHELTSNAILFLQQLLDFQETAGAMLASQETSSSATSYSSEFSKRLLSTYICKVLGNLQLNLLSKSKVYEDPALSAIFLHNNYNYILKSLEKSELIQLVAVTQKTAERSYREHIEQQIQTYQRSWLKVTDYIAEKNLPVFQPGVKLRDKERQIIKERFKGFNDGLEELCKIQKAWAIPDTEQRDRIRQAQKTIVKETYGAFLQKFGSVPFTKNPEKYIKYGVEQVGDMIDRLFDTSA
UniProt Q8NBI2, sequence (Q8NBI2 whole entry, looked up): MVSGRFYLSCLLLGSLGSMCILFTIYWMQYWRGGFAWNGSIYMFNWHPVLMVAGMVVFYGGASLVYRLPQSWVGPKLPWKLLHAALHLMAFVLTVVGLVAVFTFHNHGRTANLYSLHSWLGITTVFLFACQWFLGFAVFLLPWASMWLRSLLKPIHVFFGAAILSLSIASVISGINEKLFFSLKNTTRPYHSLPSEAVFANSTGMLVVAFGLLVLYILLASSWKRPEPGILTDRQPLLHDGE
UniProt O60911, sequence (O60911 whole entry, looked up): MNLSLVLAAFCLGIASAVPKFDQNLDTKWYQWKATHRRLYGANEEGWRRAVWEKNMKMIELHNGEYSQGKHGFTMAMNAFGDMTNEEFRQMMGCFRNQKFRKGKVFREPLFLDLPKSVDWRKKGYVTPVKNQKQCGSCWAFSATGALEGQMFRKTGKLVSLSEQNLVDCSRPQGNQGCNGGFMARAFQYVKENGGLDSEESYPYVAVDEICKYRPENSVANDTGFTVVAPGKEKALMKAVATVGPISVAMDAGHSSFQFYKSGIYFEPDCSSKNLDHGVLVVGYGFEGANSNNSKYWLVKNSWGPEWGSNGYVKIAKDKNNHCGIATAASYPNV
UniProt Q96E09, sequence (Q96E09 whole entry, looked up): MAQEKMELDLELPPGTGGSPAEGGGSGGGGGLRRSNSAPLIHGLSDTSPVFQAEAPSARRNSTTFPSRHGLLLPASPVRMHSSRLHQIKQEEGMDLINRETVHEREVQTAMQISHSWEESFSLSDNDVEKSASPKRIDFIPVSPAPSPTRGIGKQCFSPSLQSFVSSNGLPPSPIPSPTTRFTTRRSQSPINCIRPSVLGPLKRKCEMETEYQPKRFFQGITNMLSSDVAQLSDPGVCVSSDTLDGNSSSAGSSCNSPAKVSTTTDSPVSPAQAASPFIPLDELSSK
UniProt P34913, sequence (P34913 whole entry, looked up): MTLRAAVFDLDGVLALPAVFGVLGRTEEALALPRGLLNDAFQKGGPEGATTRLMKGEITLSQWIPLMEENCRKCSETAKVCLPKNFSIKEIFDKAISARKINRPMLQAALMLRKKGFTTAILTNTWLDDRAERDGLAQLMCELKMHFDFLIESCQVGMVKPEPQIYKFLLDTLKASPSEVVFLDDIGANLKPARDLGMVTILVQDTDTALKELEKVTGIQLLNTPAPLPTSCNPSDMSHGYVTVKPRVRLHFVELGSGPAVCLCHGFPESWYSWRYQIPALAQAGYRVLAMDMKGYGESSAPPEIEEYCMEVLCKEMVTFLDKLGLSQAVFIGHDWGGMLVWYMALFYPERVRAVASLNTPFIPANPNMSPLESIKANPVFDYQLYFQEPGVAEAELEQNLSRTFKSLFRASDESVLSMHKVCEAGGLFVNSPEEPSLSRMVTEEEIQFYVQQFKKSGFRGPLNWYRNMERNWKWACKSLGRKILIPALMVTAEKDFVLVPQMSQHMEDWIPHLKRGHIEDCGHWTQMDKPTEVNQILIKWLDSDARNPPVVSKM
UniProt Q15392, sequence (Q15392 whole entry, looked up): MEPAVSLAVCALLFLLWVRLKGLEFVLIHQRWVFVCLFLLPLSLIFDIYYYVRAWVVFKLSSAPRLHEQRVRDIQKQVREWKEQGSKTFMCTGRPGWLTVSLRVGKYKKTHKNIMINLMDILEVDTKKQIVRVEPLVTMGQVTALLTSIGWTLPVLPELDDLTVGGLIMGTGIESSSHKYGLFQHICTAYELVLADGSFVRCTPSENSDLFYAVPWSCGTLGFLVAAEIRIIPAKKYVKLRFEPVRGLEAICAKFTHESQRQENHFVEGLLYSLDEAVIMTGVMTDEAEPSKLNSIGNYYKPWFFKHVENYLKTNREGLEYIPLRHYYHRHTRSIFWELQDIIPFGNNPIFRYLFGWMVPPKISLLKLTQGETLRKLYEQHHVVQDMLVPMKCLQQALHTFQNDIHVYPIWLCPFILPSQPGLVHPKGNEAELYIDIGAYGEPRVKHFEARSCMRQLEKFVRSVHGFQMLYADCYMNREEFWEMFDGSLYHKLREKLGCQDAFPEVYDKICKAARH
UniProt Q5NDL2, sequence (Q5NDL2 whole entry, looked up): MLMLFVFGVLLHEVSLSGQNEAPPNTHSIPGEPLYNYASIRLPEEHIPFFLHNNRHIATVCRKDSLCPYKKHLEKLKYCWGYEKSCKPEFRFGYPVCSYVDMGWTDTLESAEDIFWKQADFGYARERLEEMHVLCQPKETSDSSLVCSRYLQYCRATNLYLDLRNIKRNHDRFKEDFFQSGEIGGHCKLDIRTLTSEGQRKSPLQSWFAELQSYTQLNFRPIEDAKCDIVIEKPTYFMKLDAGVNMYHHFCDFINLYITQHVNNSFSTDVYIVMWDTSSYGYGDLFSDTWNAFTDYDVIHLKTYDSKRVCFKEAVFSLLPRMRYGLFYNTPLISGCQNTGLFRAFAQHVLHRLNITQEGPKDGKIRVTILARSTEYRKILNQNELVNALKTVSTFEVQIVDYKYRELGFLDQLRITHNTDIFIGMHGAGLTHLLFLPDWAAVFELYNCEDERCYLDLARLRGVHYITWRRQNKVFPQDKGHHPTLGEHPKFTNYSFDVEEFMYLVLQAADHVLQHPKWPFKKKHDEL
UniProt Q9UER7, sequence (Q9UER7 whole entry, looked up): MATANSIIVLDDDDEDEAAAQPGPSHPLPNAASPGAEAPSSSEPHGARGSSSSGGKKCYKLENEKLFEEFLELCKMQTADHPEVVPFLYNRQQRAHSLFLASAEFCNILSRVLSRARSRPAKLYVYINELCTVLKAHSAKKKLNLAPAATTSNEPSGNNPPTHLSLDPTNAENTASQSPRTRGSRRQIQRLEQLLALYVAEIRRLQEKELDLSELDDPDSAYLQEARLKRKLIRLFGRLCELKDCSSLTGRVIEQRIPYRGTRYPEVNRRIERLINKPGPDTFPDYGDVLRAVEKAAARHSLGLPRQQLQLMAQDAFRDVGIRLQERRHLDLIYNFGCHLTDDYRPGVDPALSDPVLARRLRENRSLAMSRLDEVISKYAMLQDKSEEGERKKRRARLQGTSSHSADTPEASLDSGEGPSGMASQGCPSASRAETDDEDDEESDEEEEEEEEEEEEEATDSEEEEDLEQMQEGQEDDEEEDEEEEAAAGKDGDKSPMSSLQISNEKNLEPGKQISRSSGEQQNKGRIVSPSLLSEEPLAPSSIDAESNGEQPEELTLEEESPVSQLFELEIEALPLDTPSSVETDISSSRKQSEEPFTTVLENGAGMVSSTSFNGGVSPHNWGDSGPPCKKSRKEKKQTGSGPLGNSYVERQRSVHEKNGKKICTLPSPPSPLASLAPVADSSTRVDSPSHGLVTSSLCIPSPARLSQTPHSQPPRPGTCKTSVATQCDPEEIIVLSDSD

log2 fold change, inactive:
EXOC7 (UniProt Q9UPT5) -0.106
EOGT (UniProt Q5NDL2) 0.005
EEF1D isoform 2 (UniProt P29692) 0.031
CTSV (UniProt O60911) 0.013
EDC4 (UniProt Q6P2E9) 0.044
FAM122A (UniProt Q96E09) -0.012
EEF1G isoform 2 (UniProt P26641) -0.012
DAXX (UniProt Q9UER7) -0.025
DHCR24 (UniProt Q15392) -0.016
EPHX2 (UniProt P34913) 0.05
CYB561A3 isoform 2 (UniProt Q8NBI2) 0.315
